Measured values as given in PubChem BioAssay.
Activity calls are given as the source filed them.

Tests used:
[1] = test system: PRMT1 (protein arginine N-methyltransferase 1); assay: small molecules binding arginine methyltransferase PRMT1 – biochemical, small-molecule microarray, 635 nm fluorescence, primary screen (AID 1088); conditions: higher = more signal;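 note: binding of Prmt1 protein to compounds spotted on small-molecule microarray slides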
[2] = growth effects on S. cerevisiae YJM789 – YJM789 clinical isolate, OD600, 24 h, basal, primary screen (AID 1089); conditions: higher = more signal, called active from +8 up or from −8 down;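 note: growth of clinical yeast isolate S. cerevisiae YJM 789 seeded 1000 cells per well; test concentration not given here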
[3] = S. pombe growth modifiers, basal conditions – strain 972, OD600, 24 h, no modulator, primary screen (AID 1090);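 note: basal condition with compound alone and no growth modifier present; test concentration not given here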; conditions: S. pombe 972 growth, higher = more signal, called active from +8 up or from −8 down
[4] = budding yeast growth modifiers under rapamycin – strain BY4716, OD600, 96 h, primary screen (AID 1091); note: test concentration not given here; conditions: S. cerevisiae BY4716 + rapamycin, higher = more signal, called active from +8 up or from −8 down
[5] = target: Torsin-1A-interacting protein 2 (Homo sapiens) (UniProt Q8NFQ8); assay: small molecules binding lysate-expressed LULL1 – cell lysate, human LULL1 lysate, 635/667 nm fluorescence, primary screen (AID 1092); conditions: small-molecule microarray, hLULL1 lysate binding, 635 nm fluorescence; higher = more signal;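 note: probe is lysate of COS7 cells overexpressing human LULL1; score merges per-feature 667 nm fluorescence with signal-to-noise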
[6] = optical density change of DRC41 E. coli – strain DRC41, OD650, 24 h, E. coli filamentation project, primary screen (AID 1093);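 note: MC1000 strain lacking acrAB efflux and sulA so SOS filamentation is blocked; test concentration not given here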; conditions: E. coli DRC41 growth, higher = more signal, called active from +8 up or from −8 down
[7] = probe aLefty2 binding to arrayed compounds – biochemical, biotinylated probe, 635/667 nm fluorescence, primary screen (AID 1094); conditions: small-molecule microarray, higher = more signal;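 note: score merges spot fluorescence near 667 nm with spot signal-to-noise ratio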
[8] = test system: Noggin (protein binding on small-molecule microarray); assay: small molecules binding Noggin protein – biochemical, 635/667 nm fluorescence, primary screen (AID 1095); conditions: 635 nm fluorescence, higher = more signal;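 note: score merges 667 nm feature fluorescence with signal to noise over triplicate slides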
[9] = target: Neurogenic locus notch homolog protein 3 (Homo sapiens) (UniProt Q9UM47); assay: small molecules binding NOTCH3 protein – biochemical, 635/667 nm fluorescence, primary screen (AID 1096); conditions: small-molecule microarray, 635 nm fluorescence, higher = more signal
[10] = probe aEGFR binding to arrayed compounds – biochemical, biotinylated probe, 635/667 nm fluorescence, primary screen (AID 1097); conditions: small-molecule microarray, higher = more signal;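 note: probe is a biotinylated anti-EGFR antibody binding compounds printed on slides; score combines fluorescence near 667 nm and signal to noise of each spot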

Chain of Torsin-1A-interacting protein 2 (Homo sapiens) (Q8NFQ8 whole entry, looked up): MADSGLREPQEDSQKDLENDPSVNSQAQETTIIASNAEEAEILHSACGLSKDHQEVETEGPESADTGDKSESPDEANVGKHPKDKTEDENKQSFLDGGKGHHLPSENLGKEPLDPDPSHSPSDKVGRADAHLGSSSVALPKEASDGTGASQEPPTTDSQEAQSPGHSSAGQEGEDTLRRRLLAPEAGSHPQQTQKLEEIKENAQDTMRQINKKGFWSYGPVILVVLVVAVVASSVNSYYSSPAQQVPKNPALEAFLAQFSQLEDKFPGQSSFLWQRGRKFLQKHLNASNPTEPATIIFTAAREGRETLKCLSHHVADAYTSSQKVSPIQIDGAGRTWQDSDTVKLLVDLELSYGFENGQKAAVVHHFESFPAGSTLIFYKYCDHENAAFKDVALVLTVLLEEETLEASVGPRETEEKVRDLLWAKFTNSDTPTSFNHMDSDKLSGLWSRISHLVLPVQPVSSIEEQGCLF
Chain of Neurogenic locus notch homolog protein 3 (Homo sapiens) (Q9UM47 whole entry, looked up): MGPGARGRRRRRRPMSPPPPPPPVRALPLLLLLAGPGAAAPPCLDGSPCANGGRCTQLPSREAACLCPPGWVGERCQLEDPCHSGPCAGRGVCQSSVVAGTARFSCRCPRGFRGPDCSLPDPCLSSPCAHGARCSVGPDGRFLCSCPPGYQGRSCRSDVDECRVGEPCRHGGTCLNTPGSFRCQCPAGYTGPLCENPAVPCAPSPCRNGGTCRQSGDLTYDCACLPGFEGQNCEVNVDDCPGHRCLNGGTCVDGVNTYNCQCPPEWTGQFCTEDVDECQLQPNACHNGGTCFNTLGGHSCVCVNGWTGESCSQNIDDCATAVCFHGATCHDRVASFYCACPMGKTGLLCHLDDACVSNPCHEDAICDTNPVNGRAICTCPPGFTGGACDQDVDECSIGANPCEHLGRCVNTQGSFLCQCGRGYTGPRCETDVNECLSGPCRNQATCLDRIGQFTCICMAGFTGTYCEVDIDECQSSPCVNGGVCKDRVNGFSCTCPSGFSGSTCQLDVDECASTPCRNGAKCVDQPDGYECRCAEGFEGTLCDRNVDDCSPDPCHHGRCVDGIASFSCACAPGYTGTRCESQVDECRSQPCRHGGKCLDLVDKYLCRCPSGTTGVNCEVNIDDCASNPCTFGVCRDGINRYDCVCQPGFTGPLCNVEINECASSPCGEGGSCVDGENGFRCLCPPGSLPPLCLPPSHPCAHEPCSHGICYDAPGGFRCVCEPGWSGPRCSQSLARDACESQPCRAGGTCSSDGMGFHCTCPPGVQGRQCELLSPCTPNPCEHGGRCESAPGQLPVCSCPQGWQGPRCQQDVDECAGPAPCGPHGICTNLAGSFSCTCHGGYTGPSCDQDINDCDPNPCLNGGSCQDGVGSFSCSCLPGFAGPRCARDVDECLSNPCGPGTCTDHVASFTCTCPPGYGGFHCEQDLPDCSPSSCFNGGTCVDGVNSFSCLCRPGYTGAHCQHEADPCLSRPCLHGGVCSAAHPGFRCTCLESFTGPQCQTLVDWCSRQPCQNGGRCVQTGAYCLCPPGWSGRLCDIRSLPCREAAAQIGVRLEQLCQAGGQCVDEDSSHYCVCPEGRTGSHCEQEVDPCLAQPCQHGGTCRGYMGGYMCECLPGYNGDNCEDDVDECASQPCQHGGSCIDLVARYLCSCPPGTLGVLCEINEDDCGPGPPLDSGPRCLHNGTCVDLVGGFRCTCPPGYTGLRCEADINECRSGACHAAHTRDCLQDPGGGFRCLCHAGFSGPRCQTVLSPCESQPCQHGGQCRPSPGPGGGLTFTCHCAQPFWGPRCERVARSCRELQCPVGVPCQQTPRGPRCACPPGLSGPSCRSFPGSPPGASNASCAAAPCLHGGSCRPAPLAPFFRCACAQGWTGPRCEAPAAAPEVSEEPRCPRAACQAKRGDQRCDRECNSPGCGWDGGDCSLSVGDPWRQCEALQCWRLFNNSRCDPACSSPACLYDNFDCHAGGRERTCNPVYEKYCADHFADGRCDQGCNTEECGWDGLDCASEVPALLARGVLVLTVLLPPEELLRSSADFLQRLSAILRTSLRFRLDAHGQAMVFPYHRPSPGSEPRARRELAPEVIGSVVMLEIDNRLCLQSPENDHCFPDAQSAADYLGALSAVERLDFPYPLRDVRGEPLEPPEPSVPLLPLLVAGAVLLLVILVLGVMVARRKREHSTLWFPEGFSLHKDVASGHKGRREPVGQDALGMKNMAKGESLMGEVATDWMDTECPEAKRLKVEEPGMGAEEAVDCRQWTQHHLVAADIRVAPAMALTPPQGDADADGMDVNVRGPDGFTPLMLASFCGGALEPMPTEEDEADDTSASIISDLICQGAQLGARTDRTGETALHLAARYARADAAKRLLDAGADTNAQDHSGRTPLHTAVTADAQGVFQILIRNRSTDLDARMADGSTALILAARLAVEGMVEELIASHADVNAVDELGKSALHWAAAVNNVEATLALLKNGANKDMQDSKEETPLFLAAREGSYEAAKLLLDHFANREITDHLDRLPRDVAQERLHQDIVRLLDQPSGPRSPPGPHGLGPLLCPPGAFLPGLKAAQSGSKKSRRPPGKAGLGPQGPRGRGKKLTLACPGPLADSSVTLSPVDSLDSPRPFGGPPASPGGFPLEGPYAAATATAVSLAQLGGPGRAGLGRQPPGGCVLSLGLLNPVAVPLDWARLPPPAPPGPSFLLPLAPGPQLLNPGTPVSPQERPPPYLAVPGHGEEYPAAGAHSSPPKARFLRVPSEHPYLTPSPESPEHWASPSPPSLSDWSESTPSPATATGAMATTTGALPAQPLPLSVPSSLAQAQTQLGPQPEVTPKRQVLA

Row | Compound | composite z-score [1] | z-score [2] | z-score [3] | z-score [4] | composite z-score [5] | z-score [6] | composite z-score [7] | composite z-score [8] | composite z-score [9] | composite z-score [10]
1 | O=C1C[C@@](C(=O)NC2CC2)(c2ccc([N+](=O)[O-])cc2)[C@@H](c2ccc(CO)cc2I)N1C1CCCCC1 | 1.53 | -0.457 (inactive) | -0.173 (inactive) | 1.45 (inactive) | 2.82 | 0.233 (inactive) | -0.05 | 1.25 | 1.07 | -0.0828
2 | C=C[C@H](OC)[C@@H](OC(=O)Nc1ccc(OC)cc1)c1ccc(O)c(F)c1 | 0.148 | 0.337 (inactive) | -1.18 (inactive) | 1.3 (inactive) | 1.89 | 0.512 (inactive) | -0.21 | -0.932 | -0.363 | -0.335
3 | COc1cc2c(cc1OC)CN(C(=O)[C@@H]1[C@H]3C(=O)O[C@H](c4ccccc4)[C@H](c4ccccc4)N3[C@H](c3ccc(O)cc3)[C@@]13C(=O)Nc1ccccc13)CC2 | 1.35 | 0.27 (inactive) | -0.0755 (inactive) | 0.637 (inactive) | 3.04 | 3.03 (inactive) | -0.115 | 0.497 | 0.347 | -0.115
4 | COCCOC(=O)N1C(=O)[C@@]2(c3cc(C#CC4(O)CCCCCC4)ccc31)[C@H](c1ccc(OCCO)cc1)N1[C@H](c3ccccc3)[C@H](c3ccccc3)OC(=O)[C@H]1[C@@H]2C(=O)N1CCN(c2ncccn2)CC1 | 1.56 | 2.64 (inactive) | 2.26 (inactive) | 6.24 (inactive) | 2.69 | 0.0846 (inactive) | -0.136 | 1.67 | 1.08 | -0.108
5 | CC(C)C(=C=CC[C@@H](O)c1ccc(OCCO)cc1)C[C@@H](O)COCc1ccccc1 | 1.54 | -1.06 (inactive) | -1.09 (inactive) | -0.418 (inactive) | 1.93 | 1.14 (inactive) | -0.192 | 1.65 | 0.652 | -0.135
6 | C=CCC(OC(C)=O)[C@@H]1[C@@H](N(Cc2cc3ccccc3o2)C(=O)c2cccc3ccccc23)c2cc(OCCCO)ccc2N1C(=O)c1ccc(-c2ccccc2)cc1 (stereo not given in full) | -0.101 | 0.109 (inactive) | -0.847 (inactive) | 0.0344 (inactive) | 0.581 | 1.78 (inactive) | -0.0674 | 0.293 | -0.527 | 0.0969
7 | C=CC[C@@]12N=C(c3ccc(OCCCO)cc3)O[C@@H]1c1ccccc1N(C)C2=O | 1.55 | 0.501 (inactive) | -5.65 (inactive) | 0.432 (inactive) | 2.93 | 0.671 (inactive) | 0.246 | 1.75 | 0.997 | 0.0499
8 | CCCC[C@H]1OB(O)C[C@H]2C1=C(COC)C[C@H]1C(=O)N(C)C(=O)[C@H]12 | -0.15 | -0.937 (inactive) | -0.775 (inactive) | -0.635 (inactive) | 0.0079 | -0.908 (inactive) | -0.157 | 1.08 | 0.769 | -0.139
9 | CCCCC(CC)C(O)C1C=CC2C(=O)N(Cc3ccccc3)C(=O)C2N1n1cnnc1 (stereo not given) | 0.249 | -0.279 (inactive) | -0.359 (inactive) | -0.435 (inactive) | 0.77 | -1.05 (inactive) | -0.0238 | -0.0141 | -0.22 | -0.0253
